Test results published in paper PMC4336329 (PLoS ONE, 2015).
About 14,000 (4.5%) of roughly 310,000 compounds showed an effect of 50% or more. The effect is printed as a negative number. This is one part of a sample in which strong results are shown more often than they occur.

target: human ether-à-go-go-related gene (hERG) potassium channel (human, UniProt Q12809); experiment: primary screen, population patch clamp on CHO cells stably expressing hERG; higher = less effect of the substance
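Also: peak tail current of the secondary pulse compared with the same well before compound.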

Sequence of human ether-à-go-go-related gene (hERG) potassium channel (Q12809 whole entry, looked up): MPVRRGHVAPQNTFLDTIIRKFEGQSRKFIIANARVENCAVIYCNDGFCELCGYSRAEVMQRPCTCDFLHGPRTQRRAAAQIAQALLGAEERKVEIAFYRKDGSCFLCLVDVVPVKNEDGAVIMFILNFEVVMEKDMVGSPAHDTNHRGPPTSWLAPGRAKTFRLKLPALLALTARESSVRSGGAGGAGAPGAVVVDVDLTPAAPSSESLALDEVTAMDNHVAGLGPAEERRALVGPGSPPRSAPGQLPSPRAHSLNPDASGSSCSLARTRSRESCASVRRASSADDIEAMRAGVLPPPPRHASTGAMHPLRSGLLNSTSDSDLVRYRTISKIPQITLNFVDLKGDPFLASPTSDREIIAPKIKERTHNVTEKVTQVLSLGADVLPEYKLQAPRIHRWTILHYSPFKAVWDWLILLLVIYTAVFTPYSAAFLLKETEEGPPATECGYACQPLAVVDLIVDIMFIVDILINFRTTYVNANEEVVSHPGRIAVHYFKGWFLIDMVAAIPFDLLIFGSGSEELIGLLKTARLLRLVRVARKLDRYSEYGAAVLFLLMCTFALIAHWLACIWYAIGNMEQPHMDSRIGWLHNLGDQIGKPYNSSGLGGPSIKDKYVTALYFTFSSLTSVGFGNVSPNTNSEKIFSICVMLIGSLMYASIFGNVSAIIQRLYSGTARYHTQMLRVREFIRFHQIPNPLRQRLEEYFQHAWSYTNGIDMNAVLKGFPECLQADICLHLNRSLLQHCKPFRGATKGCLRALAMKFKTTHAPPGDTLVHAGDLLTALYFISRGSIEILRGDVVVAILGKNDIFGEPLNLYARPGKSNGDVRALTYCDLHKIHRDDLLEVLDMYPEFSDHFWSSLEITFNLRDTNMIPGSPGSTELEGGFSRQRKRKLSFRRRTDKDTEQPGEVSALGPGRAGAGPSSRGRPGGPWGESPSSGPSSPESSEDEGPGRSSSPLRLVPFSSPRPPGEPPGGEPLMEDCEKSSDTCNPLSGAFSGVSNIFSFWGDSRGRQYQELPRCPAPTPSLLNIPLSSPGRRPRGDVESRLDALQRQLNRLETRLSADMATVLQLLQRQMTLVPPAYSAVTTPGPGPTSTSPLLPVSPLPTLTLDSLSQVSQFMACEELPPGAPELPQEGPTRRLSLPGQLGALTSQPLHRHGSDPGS

Compound | hERG current change (%, negative = inhibition) at 10uM [%]
C(=N\Nc1nc(N2CCOCC2)nc(N2CCOCC2)n1)/c1cccnc1 | -12.1
O=C1N(CN2C(=O)C3(OCCO3)c3ccccc32)c2ccccc2C12OCCO2 | 17.1
CN(C)/C=C1\NC(=S)N(c2ccccc2)C1=O | 28.4
O=[N+]([O-])c1ccc(CN2CCN(c3ccccc3)CC2)o1 | 9.7
Cc1cc(C(=O)OCC(=O)NCc2ccco2)c(C)n1-c1ccc(F)cc1 | -28.3
COc1ccc(CN(CC(=O)NCc2ccco2)C(=O)CNS(=O)(=O)c2ccc(C)cc2)cc1 | -63.3
C/C=C(/C)C(=O)OC1c2c(ccc3ccc(=O)oc23)OC(C)(C)C1OC(C)=O (stereo not drawn) | -71.8
CC(C)C[C@@H](C(=O)NC1CC1)N1C(=O)N2CCc3c([nH]c4ccccc34)[C@@]2(C)C1=O | -15
COc1ccccc1N1CCN(C(=O)COc2cc(C)ccc2C)CC1 | -18.3
O=C(NC1CCCCC1)c1cc([N+](=O)[O-])ccc1N1CCCC1 | -0.526
CC(/C=N/NC(=O)c1ccc(Cn2cc([N+](=O)[O-])cn2)o1)=C\c1ccccc1 | -5.3
CSc1ccc(C(=O)C2CCCN(C(=O)c3cccnc3SC)C2)cc1 (stereo not drawn) | -32.4
c1ccc(C2(c3ccccc3)OCC(Cn3cncn3)O2)cc1 (stereo not drawn) | -0.819
COc1ccc(NS(=O)(=O)c2cccc(C(=O)NCc3ccco3)c2)cc1 | -15.8
CC(OC(=O)c1ccc(NS(=O)(=O)c2cccs2)cc1)C(=O)N(C)C1CCCCC1 (stereo not drawn) | -0.558
COc1ccccc1CNC(=O)CCS(=O)(=O)Cc1ccc(C)cc1 | 11.3
Cc1ccccc1-c1ccc(/C=C2/SC(N3CCOCC3)=NC2=O)o1 | -15.9
O=[N+]([O-])c1cccc(S(=O)(=O)Nc2ccc(S(=O)(=O)N3CCCC3)cc2)c1 | 2.95
O=C(Nc1scc(-c2ccccc2)c1C(=O)O)c1ccco1 | -0.991
COc1ccc(C2c3c(ccc4ccccc34)Oc3ncn4nc(Cc5ccccc5)nc4c32)cc1OC (stereo not drawn) | -7.49
Cn1c(CN2CCN(C(=O)COc3ccccc3)CC2)nc2cc([N+](=O)[O-])ccc21 | -55.2

Compound | hERG current change (%, negative = inhibition) at 10uM [%]
Cc1cc(N2CCN(CC(O)C(F)(F)F)CC2)c2ccccc2n1 (stereo not drawn) | -40.7
Cc1ccccc1OCC(O)CN1CCCCC1.Cl (stereo not drawn) | 9.68
CC(=O)O[C@@]12CO[C@@H]1C[C@H](OC1OCC(O)C(O)C1O)[C@@]1(C)C(=O)[C@H](O)C3=C(C)[C@@H](OC(=O)[C@H](O)[C@@H](NC(=O)c4ccccc4)c4ccccc4)C[C@@](O)([C@@H](OC(=O)c4ccccc4)C12)C3(C)C (stereo partly drawn) | -7.05
CC(C)(C)c1ccc(/C=C/C(=O)NC2=NCCS2)cc1 | 10.5
CCOc1cc(CNCCO)cc(Br)c1OCc1ccccc1Cl.Cl | 12.5
Brc1ccccc1OCCCN1CCCCCC1.O=C(O)C(=O)O | -72.6
COc1ccc(C)cc1NC(=O)c1cc2c(s1)CCC2 | -5.71
Cc1cc(C(=O)NN)c(C)o1 | 10.3
Cn1c(=O)c(-c2cc(Br)ccc2N)nc2ccccc21 | -29.3
CCOC(=O)C1CCN(c2c(NCc3ccc(N(C)C)cc3)c(=O)c2=O)CC1 | -5.97
Cc1cccc(OCCOC(=O)c2ccc(F)c(S(=O)(=O)N3CCOCC3)c2)c1 | -18.1
Cc1cc(C)c(S(=O)(=O)Nc2nccs2)c(C)c1 | 0.875
COc1ccccc1-c1cc2nc(C)c(CCC(=O)NC(C)CCc3ccco3)c(C)n2n1 (stereo not drawn) | -62.5
CC(CCN1CCC(n2nccc2NC(=O)c2ccccc2Cl)CC1)c1ccccc1 (stereo not drawn) | -82.7
CCOC(=O)C1=C(N)Oc2c(oc(CO)cc2=O)C1c1c(F)cccc1Cl (stereo not drawn) | 0.47
Cc1ccc(S(=O)(=O)NC(C)(C)CN2CCC(Cc3ccccc3)CC2)cc1.O=C(O)C(=O)O | -64.8
O=C1Nc2ccccc2/C1=C/c1ccccc1F | 26.3
COC(=O)N/N=C\c1ccc(OC/C=C/c2ccccc2)c(OC)c1 | 6.04
CCOc1ccc(NC(=O)CN(C)C(=O)c2ccc(N3CCCCCC3)c([N+](=O)[O-])c2)cc1OCC | 3.4
O=C(Nc1ccc(S(=O)(=O)N2CCOCC2)cc1)c1ccc(Br)o1 | -64.8
CC1CCCC(NC(=O)CSc2ccc(F)cc2)C1C (stereo not drawn) | 18.7
